Most compounds without a hit are left out; they make up all but 31% or so of the library.
CYP2C19 inh: blocks human cytochrome P450 2C19; inhibition, % at 5 µM; CYP2C19 Supersomes, luciferin-H EGE luminescence, 30 min; P33261; 96,000 compounds, 21% hits;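 active = CYP2C19 inhibition above a set limit at 5 µM in the primary screen, cut at about 50% in these data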;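 also: plate controls were negative control wells for no effect and 2.5 mM tranylcypromine positive control for full effect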
Target sequence (P33261 whole entry, looked up): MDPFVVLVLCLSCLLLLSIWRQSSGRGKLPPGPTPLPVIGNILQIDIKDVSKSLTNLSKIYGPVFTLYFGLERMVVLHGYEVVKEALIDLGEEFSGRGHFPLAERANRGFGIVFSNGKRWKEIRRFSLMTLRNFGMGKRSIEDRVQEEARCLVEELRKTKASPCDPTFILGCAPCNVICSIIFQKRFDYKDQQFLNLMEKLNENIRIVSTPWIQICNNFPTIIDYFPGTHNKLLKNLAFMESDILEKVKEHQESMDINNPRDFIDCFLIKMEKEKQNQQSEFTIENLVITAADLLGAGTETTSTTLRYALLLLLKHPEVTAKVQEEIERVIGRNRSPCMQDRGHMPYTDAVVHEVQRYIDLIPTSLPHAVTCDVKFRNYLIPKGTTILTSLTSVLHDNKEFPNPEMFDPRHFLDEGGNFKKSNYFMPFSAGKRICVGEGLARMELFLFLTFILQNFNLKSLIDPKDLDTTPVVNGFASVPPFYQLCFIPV
CYP2C9 act: increases human cytochrome P450 2C9 activity | P11712 | recombinant CYP2C9, luciferin-H conversion, luminescence; hits give high values; factor 1 = untreated enzyme, 0 = blocked | activation factor at 5 µM | 96,000 compounds, 1.4% hits;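 active = activation factor of 2 or more for CYP2C9 at a 5 µM dose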;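 also: 0 = sulfaphenazole-blocked wells and 1 = vehicle-only wells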
CYP2C19 activ: increases human CYP2C19 enzyme activity; recombinant CYP2C19, luciferin-H EGE luminescence; hits give high values; 0 = fully inhibited enzyme, 1 = untreated enzyme; activation factor at 5 µM; 96,000 tested, under 10 active; AID 1025; P33261;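 active = activation factor of at least 2 at 5 µM in the primary screen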;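 also: 0 = wells with 2.5 mM tranylcypromine and 1 = vehicle-only wells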
CYP2C9 inh: inhibitors of human CYP2C9. P11712. CYP2C9 Supersomes, luciferin-H conversion, luminescence. inhibition, % at 5 µM. 96,000 compounds, 20% hits;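 active = blocking of liver enzyme CYP2C9 beyond about 50% at 5 µM, limit read from the data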
PLAP activator: human PLAP activation; activation fold at 20 µM; purified PLAP enzyme, luminescent substrate read-out; hits give high values; P05187; 96,000 compounds, 1.2% hits; in the data active = activation fold above about 2
* marks the source's active call; other numbers are inactive results; i = inactive.

SMILES	CYP2C19 inh	CYP2C9 act	CYP2C19 activ	CYP2C9 inh	PLAP activator
COc1ccccc1S(=O)(=O)Cc1ccc(C(=O)NCc2cccs2)o1	7	0.9	0.9	6	1
COc1ccc(C(=O)NCC(=O)Nc2ccccc2)cc1OC	-1	1.4	1	-38	1.1
COCCn1c(SCC(=O)c2[nH]c(C)c(C(C)=O)c2C)nc2ccccc21	95*	0.2	0.1	78*	1.3
CCN1c2cccc3cccc(c23)S1(=O)=O	78*	6.2*	0.2	i	0.8
COc1ccc(C2C(C(=O)Nc3cccc(C)n3)c3ccccc3C(=O)N2C)cc1 (centres undefined)	17	0.6	0.8	43	1
CN(C)C(=O)N1CCCC(C(=O)NCc2ccccc2)C1 (centres undefined)	57*	1	0.4	0	1
COc1ccccc1CNC(=O)COC(=O)c1ccc(S(=O)(=O)N2CCCC2)cc1	16	0.7	0.8	25	1
CCCCCCC(=O)N/N=C/Cc1ccccc1	41	1.2	0.6	-19	0.9
Cc1cc2cc(CN(Cc3ccc4c(c3)OCO4)C(=O)c3cnccn3)c3nnnn3c2cc1C	61*	0.4	0.4	63*	1.5
O=C(CN1C2CCCC1CC(NC(=O)c1ccco1)C2)Nc1ccccc1 (centres undefined)	87*	0.1	0.1	95*	1.3
O=C(C1CC(c2ccc(F)cc2)=NO1)N1CCCc2ccccc21 (centres undefined)	52*	2.4*	0.5	-138	0.7
C=CCn1c(CSCc2ccc(C)cc2)nnc1SCC(=O)NCc1ccccc1	80*	0.2	0.2	79*	1.8
O=[N+]([O-])c1cc(Cl)ccc1Sc1cccc2cccnc12	25	1	0.8	2	0.8
Cc1cc(C)n(-c2nnc(C)c(=O)[nH]2)n1	-14	1.2	1.1	-20	1
COc1cccc(C2CC(=O)N3CN(c4ccccc4F)CSC3=C2C#N)c1 (centres undefined)	68*	0.2	0.3	84*	0.9
Cc1onc(-c2ccccc2)c1C(=O)N1CCN(C)CC1	-15	1.2	1.1	-19	1
COc1ccc(-c2noc(CCCC(=O)Nc3ccc(C(N)=O)cc3)n2)cc1	-7	0.9	1.1	10	0.9
Cc1nn(-c2ccccc2)c2[nH]c(=O)c(CNCC3CCCO3)cc12 (centres undefined)	-7	0.9	1.1	6	1.1
COc1ccc(-n2nnc3c(=O)n(Cc4cc(C)ccc4C)cnc32)cc1	36	0.3	0.6	72*	0.9
O=C(Cn1nc(Cc2cccnc2)c2ccccc2c1=O)N1CCN(c2ccccn2)CC1	42	0.1	0.6	87*	1.5
CCC(=O)N(Cc1ccc(S(N)(=O)=O)cc1)C1CC(=O)N(c2ccc(OC)cc2)C1=O (centres undefined)	-6	1	1.1	0	1.1
C=CCn1c(SCc2ccccc2C#N)nnc1-c1ccccc1O	98*	0.9	0	9	1.1
CCc1nnc(NC(=O)c2ccncc2)s1	11	0.7	0.9	27	1
Cc1cccnc1NC(=O)CCCN1C(=O)c2ccccc2C1=O	7	2.1*	0.9	-110	0.9
CCc1ccccc1OCc1nc2ccc(S(=O)(=O)N3CCOCC3)cc2[nH]1	-4	0.5	1	49	2*
SMILES	CYP2C19 inh	CYP2C9 act	CYP2C19 activ	CYP2C9 inh	PLAP activator
NC(=O)c1ccc(Cc2ncc(C(F)(F)F)cc2Cl)s1	14	1	0.9	4	1.1
CN1/C(=C\P(=O)(N(C)C)N(C)C)C(C)(C)c2ccccc21	0	1	1	4	1.1
CCOC(=O)c1c(C)[nH]c(C(=O)Cn2nnc(-c3ccccc3Cl)n2)c1C	19	0.2	0.8	82*	0.9
Cc1cccc(NC(=O)C2CCCN(S(=O)(=O)c3cccc4nsnc34)C2)c1 (centres undefined)	27	0.6	0.7	40	1.2
N#Cc1nc(COc2ccccc2F)oc1NCCc1ccccc1	88*	0.1	0.1	88*	0.9
O=C1NC(c2ccccc2)(C(F)(F)F)C(=O)N1Cc1cccnc1 (centres undefined)	84*	0.5	0.2	51*	1.2
CC1=CC(C)(C)N(C(=O)c2ccc(F)cc2)c2cc3c(cc21)OCO3	95*	0	0	97*	1.2
CCCC(=O)Nc1c(C)n[nH]c1C	23	0.4	0.8	62*	1
C=C(C)C1CCC(C)=C1CC(C)(C)/C=N\n1cnnc1 (centres undefined)	86*	0.4	0.1	63*	1.3
COCCn1c(SCc2ccc(C(=O)OC)o2)nnc1-c1c[nH]c2ccccc12	74*	0.3	0.3	68*	1.3
COC(=O)NNC(=O)COc1ccc(Br)c(C)c1	-10	0.9	1.1	5	1
COc1ccc(C2CC(=O)Nc3ccccc3S2(=O)=O)cc1OC (centres undefined)	40	1	0.6	-4	1.1
COc1ccccc1NC(=O)C(CC=C(Cl)Cl)C(C)=O (centres undefined)	37	0.9	0.6	11	1
COc1ccc(-c2noc(-c3ccccc3C(=O)N3CCOCC3)n2)cc1	5	0.6	0.9	42	1
CCn1c(=N)n(CCO)c2ccccc21	-1	1	1	-1	0.8
COc1ccc(-c2nc(C#N)c(NCC3CCCO3)o2)cc1OC (centres undefined)	67*	0.3	0.3	71*	1.5
COC(=O)c1ccc(NC(=O)CN(C2CCCCC2)S(C)(=O)=O)cc1	25	0.8	0.8	18	2*
CCCc1nnc(NC(=O)c2ccncc2)s1	47	0.2	0.5	80*	0.8
O=C(O)CC1SC(=Nc2cccc(C(F)(F)F)c2)NC1=O (centres undefined)	-1	1.1	1	-11	0.9
COc1cc(NS(=O)(=O)c2cccc3nsnc23)cc(OC)c1	93*	0.5	0.1	45	1.3
Cc1cc(C)c2cc(C(c3nnnn3CC3CCCO3)N3CCN4CCCC4C3)c(=O)[nH]c2c1 (centres undefined)	-4	0.8	1	17	1.3
COC(=O)c1ccc(NC(=O)CN(c2ccc(C)cc2)S(=O)(=O)c2c(C)nn(C)c2C)cc1	14	0.7	0.9	26	0.9
CCOc1ccc(S(=O)(=O)N(CC(=O)N/N=C/c2ccc(-c3ccc([N+](=O)[O-])cc3)o2)c2ccccc2)cc1	20	0.4	0.8	62*	1.1
Cc1ccc(CN(CC(=O)N/N=C/c2ccco2)S(=O)(=O)c2ccc(C)cc2)cc1	100*	0.1	0	90*	1.3
O=C(OCc1nnc(-c2ccc(Cl)cc2)o1)c1ccncc1	65*	0.3	0.3	67*	1.1
CCCn1nnnc1SCC(=O)c1ccc(NC(C)=O)cc1	29	0.9	0.7	8	1

Compound activity: PubChem BioAssay, Sanford-Burnham Center for Chemical Genomics
